What all share (conditions): mRNA level, 48 h; actives raise or lower the signal
Read-out in experiment [1]: Glutathione S-Transferase (GSTA2), GSTA2 (gene 2939)
Briefly: LTEA_HepaRG_GSTA2: Life Technologies and Expression Analysis (LTEA) Assay for Glutathione S-Transferase (GSTA2) using HepaRG (AID 2283497). The method, boiled down: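 Differentiated human HepaRG cells were exposed in duplicate for 48 h in serum-free induction medium, 8 points from 100 uM top in half-log steps, 0.5% DMSO. GSTA2 mRNA was measured by TaqMan qRT-PCR, normalized to ACTB, GAPDH and POLR2A; bidirectional fit versus DMSO.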

Read-out in experiment [2]: Glutamate-cysteine ligase catalytic (GCLC), GCLC (gene 2729)
Briefly: LTEA_HepaRG_GCLC: Life Technologies and Expression Analysis (LTEA) Assay for Glutamate-cysteine ligase catalytic (GCLC) using HepaRG (AID 2283498). The essentials:
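Differentiated HepaRG cells exposed 48 h in serum-free induction medium, eight-point half-log series topping at 100 uM in 0.5% DMSO, duplicates. GCLC mRNA by qRT-PCR normalized to ACTB, GAPDH and POLR2A, fitted bidirectionally versus DMSO.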

Read-out in experiment [3]: Glutamate-cysteine ligase regulatory (GCLM), GCLM (gene 2730)
Briefly: LTEA_HepaRG_GCLM: Life Technologies and Expression Analysis (LTEA) Assay for Glutamate-cysteine ligase regulatory (GCLM) using HepaRG (AID 2283500). The essentials:
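Differentiated HepaRG cells exposed 48 h in serum-free induction medium to eight half-log concentrations up to 100 uM (0.5% DMSO). GCLM mRNA by TaqMan qRT-PCR, normalized to ACTB, GAPDH and POLR2A; bidirectional fit versus DMSO.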

Read-out in experiment [4]: Glutathione S-transferase M3 (GSTM3), GSTM3 (gene 2947)
Briefly: LTEA_HepaRG_GSTM3: Life Technologies and Expression Analysis (LTEA) Assay for Glutathione S-transferase M3 (GSTM3) using HepaRG (AID 2283501). The method, boiled down: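 Differentiated human HepaRG cells were exposed in duplicate for 48 h in serum-free induction medium, 8 points from 100 uM top in half-log steps, 0.5% DMSO. GSTM3 mRNA was measured by TaqMan qRT-PCR, normalized to ACTB, GAPDH and POLR2A; bidirectional fit versus DMSO.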

Read-out in experiment [5]: Heat shock 70 kDa protein 1 (HSPA1A), gene 3303
Briefly: LTEA_HepaRG_HSPA1A: Life Technologies and Expression Analysis (LTEA) Assay for Heat shock 70 kDa protein 1 (HSPA1A) using HepaRG (AID 2283502). The essentials:
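Human HepaRG cells in serum-free induction medium were exposed in duplicate for 48 h to 8 half-log concentrations, highest 100 uM, in 0.5% DMSO. HSPA1A mRNA read by TaqMan qRT-PCR, normalized to ACTB, GAPDH, POLR2A, fitted bidirectionally against DMSO.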

Read-out in experiment [6]: Hypoxia-inducible factor 1-alpha (Homo sapiens) (UniProt Q16665)
Briefly: LTEA_HepaRG_HIF1A: Life Technologies and Expression Analysis (LTEA) Assay for Hypoxia-inducible factor 1 (HIF1A) Trancription factor using HepaRG (AID 2283503). The method, boiled down: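 Differentiated HepaRG cells in serum-free induction medium exposed 48 h, in duplicate, to 8-point half-log series from 100 uM in 0.5% DMSO. HIF1A mRNA measured by TaqMan qRT-PCR, normalized to ACTB/GAPDH/POLR2A, fitted bidirectionally versus DMSO.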

Read-out in experiment [7]: 3-Hydroxy-3-Methylglutaryl-CoA Synthase 2 (HMGCS2), HMGCS2 (gene 3158)
Briefly: LTEA_HepaRG_HMGCS2: Life Technologies and Expression Analysis (LTEA) Assay for 3-Hydroxy-3-Methylglutaryl-CoA Synthase 2 (HMGCS2) using HepaRG (AID 2283504). The method, boiled down:
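Human HepaRG cells in serum-free induction medium were exposed in duplicate for 48 h to 8-point half-log series from 100 uM top in 0.5% DMSO. HMGCS2 mRNA measured by TaqMan qRT-PCR, normalised to ACTB, GAPDH, POLR2A; bidirectional fit versus DMSO.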

Read-out in a further experiment: HGF (gene 3082)
Briefly: LTEA_HepaRG_HGF: Life Technologies and Expression Analysis (LTEA) Assay for Hepatocyte Growth Facto (HGF) using HepaRG (AID 2283505). The method, boiled down:
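Differentiated HepaRG cells in serum-free induction medium exposed 48 h in duplicate, 8 half-log concentrations from 100 uM in 0.5% DMSO. HGF mRNA by qRT-PCR, normalised to ACTB, GAPDH, POLR2A; bidirectional fitting.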

Read-out in experiment [8]: Insulin Like Growth Factor 1 (IGF1), IGF1 (gene 3479)
The experiment is described as follows: LTEA_HepaRG_IGF1: Life Technologies and Expression Analysis (LTEA) Assay for Insulin Like Growth Factor 1 (IGF1) using HepaRG (AID 2283506). The essentials:
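Differentiated HepaRG cells in serum-free induction medium, exposed 48 h in duplicate to 8 half-log concentrations up to 100 uM in 0.5% DMSO. IGF1 mRNA by Fluidigm qRT-PCR, normalised to ACTB, GAPDH and POLR2A.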

Read-out in experiment [9]: Intercellular Adhesion Molecule 1 (ICAM1), ICAM1 (gene 3383)
Briefly: LTEA_HepaRG_ICAM1: Life Technologies and Expression Analysis (LTEA) Assay for Intercellular Adhesion Molecule 1 (ICAM1) using HepaRG (AID 2283507). The essentials:
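Differentiated human HepaRG cells in serum-free induction medium exposed 48 h in duplicate to 8 half-log concentrations (top 100 uM, 0.5% DMSO). ICAM1 mRNA quantified by TaqMan qRT-PCR, normalized to ACTB, GAPDH and POLR2A; bidirectional fitting versus DMSO.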

Read-out in experiment [10]: Insulin-like growth factor-binding protein 1 (IGFBP1), IGFBP1 (gene 3484)
Briefly: LTEA_HepaRG_IGFBP1: Life Technologies and Expression Analysis (LTEA) Assay for Insulin-like growth factor-binding protein 1 (IGFBP1) using HepaRG (AID 2283508). The essentials: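 HepaRG cells, plated 48 h then switched to serum-free induction medium, exposed in duplicate for 48 h to 8-point half-log series from 100 uM in 0.5% DMSO. mRNA measured by qRT-PCR, normalized to ACTB/GAPDH/POLR2A; bidirectional fit versus DMSO.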

Read-out in experiment [11]: Interleukin 6 (IL6), IL6 (gene 3569)
The experiment is described as follows: LTEA_HepaRG_IL6: Life Technologies and Expression Analysis (LTEA) Assay for Interleukin 6 (IL6) using HepaRG (AID 2283509). The essentials:
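HepaRG cells exposed in duplicate for 48 h to eight half-log concentrations, top 100 uM, in 0.5% DMSO serum-free induction medium. mRNA measured by qRT-PCR, normalized to ACTB, GAPDH and POLR2A. Bidirectional fit versus DMSO.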

Read-out in experiment [12]: Interleukin 6 Receptor (IL6R), IL6R (gene 3570)
Briefly: LTEA_HepaRG_IL6R: Life Technologies and Expression Analysis (LTEA) Assay for Interleukin 6 Receptor (IL6R) using HepaRG (AID 2283510).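 As to AC50: TaqMan qRT-PCR signal normalized to ACTB GAPDH and POLR2A housekeeping genes.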 The method, boiled down:
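Differentiated HepaRG cells, plated 48 h, then exposed in duplicate for 48 h in serum-free induction medium to 8 half-log concentrations (top 100 uM, 0.5% DMSO). IL6R mRNA measured by TaqMan qRT-PCR, normalized to ACTB/GAPDH/POLR2A; bidirectional fit vs DMSO.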

Read-out in experiment [13]: Potassium channel subfamily K member 1 (KCNK1), KCNK1 (gene 3775)
Briefly: LTEA_HepaRG_KCNK1: Life Technologies and Expression Analysis (LTEA) Assay for Potassium channel subfamily K member 1 (KCNK1) using HepaRG (AID 2283511). The essentials:
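Differentiated HepaRG cells, 48 h exposure in serum-free induction medium with 0.5% DMSO; 8 concentrations, half-log from 100 uM, duplicate. KCNK1 mRNA by qRT-PCR, normalized to ACTB, GAPDH, POLR2A; bidirectional fit vs DMSO.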

Read-out in experiment [14]: Keratin 19 (KRT19), KRT19 (gene 3880)
Briefly: LTEA_HepaRG_KRT19: Life Technologies and Expression Analysis (LTEA) Assay for Keratin 19 (KRT19) using HepaRG (AID 2283512). The essentials: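 Differentiated HepaRG cells in serum-free induction medium, exposed 48 h in duplicate to 8 half-log concentrations up to 100 uM in 0.5% DMSO. KRT19 mRNA by qRT-PCR, normalized to ACTB, GAPDH, POLR2A; bidirectional fit vs DMSO.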

Read-out in experiment [15]: JUN Transcription Factor, JUN (gene 3725)
The experiment is described as follows: LTEA_HepaRG_JUN: Life Technologies and Expression Analysis (LTEA) Assay for JUN Transcription Factor using HepaRG (AID 2283513). The essentials:
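HepaRG cells, 48 h post-plating, exposed 48 h in serum-free induction medium to 8-point half-log series (top 100 uM, 0.5% DMSO), duplicate; mRNA by qRT-PCR (TaqMan, Fluidigm), normalized to ACTB/GAPDH/POLR2A; bidirectional fit vs DMSO.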

Read-out in experiment [16]: Lipase C (LIPC), LIPC (gene 3990)
The experiment is described as follows: LTEA_HepaRG_LIPC: Life Technologies and Expression Analysis (LTEA) Assay for Lipase C (LIPC) using HepaRG (AID 2283514). The essentials: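 HepaRG cells, 48 h after plating, treated in duplicate for 48 h in serum-free induction medium over 8 half-log concentrations from 100 uM, 0.5% DMSO. LIPC mRNA by TaqMan qRT-PCR normalized to ACTB/GAPDH/POLR2A; bidirectional fit versus DMSO.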

Read-out in experiment [17]: Lipoprotein lipase (LPL), LPL (gene 4023)
The experiment is described as follows: LTEA_HepaRG_LPL: Life Technologies and Expression Analysis (LTEA) Assay for Lipoprotein lipase (LPL) using HepaRG (AID 2283515). The essentials:
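Differentiated HepaRG cells, plated 48 h, then exposed 48 h in serum-free induction medium to 8 concentrations (top 100 uM, half-log steps) in 0.5% DMSO, duplicate. LPL mRNA measured by qRT-PCR, normalized to ACTB, GAPDH and POLR2A.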

Read-out in experiment [18]: growth arrest and DNA damage 45 (GADD45G), GADD45G (gene 10912)
Briefly: LTEA_HepaRG_GADD45G: Life Technologies and Expression Analysis (LTEA) Assay for growth arrest and DNA damage 45 (GADD45G) using HepaRG (AID 2283499). The method, boiled down: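 Differentiated human HepaRG cells, 48 h post-plating, exposed 48 h in serum-free induction medium to 8 half-log concentrations (top 100 uM, 0.5% DMSO) in duplicate. GADD45G mRNA measured by Fluidigm TaqMan qRT-PCR, normalized to ACTB, GAPDH, POLR2A; bidirectional fit versus DMSO.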

The source made the active and inactive calls. The calls were made as follows: active = hit-call score of the fitted dose curve at least 0.9, where 1 is the maximum; inactive = score below 0.9.

Chain of Hypoxia-inducible factor 1-alpha (Homo sapiens) (Q16665 whole entry, looked up): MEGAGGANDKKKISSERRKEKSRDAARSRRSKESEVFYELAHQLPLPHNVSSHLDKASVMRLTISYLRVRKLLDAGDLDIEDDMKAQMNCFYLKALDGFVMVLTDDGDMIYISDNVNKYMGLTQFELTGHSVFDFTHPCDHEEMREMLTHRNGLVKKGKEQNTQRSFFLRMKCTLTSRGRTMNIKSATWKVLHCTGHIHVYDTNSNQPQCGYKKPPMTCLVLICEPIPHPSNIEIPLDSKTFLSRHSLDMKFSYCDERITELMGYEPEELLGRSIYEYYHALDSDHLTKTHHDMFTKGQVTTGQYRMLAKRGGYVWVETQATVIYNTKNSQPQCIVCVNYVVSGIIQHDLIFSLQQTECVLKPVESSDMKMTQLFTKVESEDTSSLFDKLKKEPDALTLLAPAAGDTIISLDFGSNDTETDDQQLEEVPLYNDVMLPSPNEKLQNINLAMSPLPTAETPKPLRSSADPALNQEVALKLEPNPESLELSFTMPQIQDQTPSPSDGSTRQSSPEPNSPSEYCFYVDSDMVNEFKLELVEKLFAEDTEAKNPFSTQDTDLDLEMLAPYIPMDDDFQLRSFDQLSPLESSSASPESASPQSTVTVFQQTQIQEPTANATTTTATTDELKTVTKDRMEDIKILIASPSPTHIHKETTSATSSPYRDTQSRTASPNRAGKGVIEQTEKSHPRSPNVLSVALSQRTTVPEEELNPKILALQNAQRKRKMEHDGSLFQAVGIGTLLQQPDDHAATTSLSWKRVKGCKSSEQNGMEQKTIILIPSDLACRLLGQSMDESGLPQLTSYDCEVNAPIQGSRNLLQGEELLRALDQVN

Consider `CC(CO)OC(C)CO` (configuration not stated) (tested in a mixture with another compound), for which the compound was called inactive in [1], in [2], in experiment [3], in [4], in experiment [5] and in experiment [6]. The call (in experiment [7]; in the experiment with HGF (gene 3082); in experiment [8]; in experiment [9]; in experiment [10]; in experiment [11]) was inactive. Moreover, the outcome in experiment [12], in experiment [13], in experiment [14], in [15], in experiment [16] and in experiment [17] was inactive.
On to `CCCc1cc(=O)[nH]c(=S)[nH]1`, for which the call in experiment [1], in experiment [2], in experiment [18], in experiment [3], in experiment [4] and in experiment [5] was inactive. Besides, the compound was classed as inactive (in experiment [7]; with HGF (gene 3082); in experiment [8]; in [9]; in [10]; in experiment [11]). Moreover, the compound was called inactive in experiment [12], in experiment [13], in experiment [14], in experiment [15], in [16] and in [17].
Consider `CCCCCC(=O)O`, for which the outcome in [1], in experiment [2], in experiment [3], in [4], in experiment [5] and in [6] was inactive. Besides, the call (in [7]; with HGF (gene 3082); in experiment [8]; in experiment [9]; in experiment [10]; in experiment [11]) was inactive. In addition, the compound was called inactive in [12], in experiment [13], in [14], in experiment [15], in [16] and in experiment [17].
As a reminder, the AC50 is the concentration at which the activity in the assay is half-maximal. `O=c1[nH]cc(F)c(=O)[nH]1`: the concentration at half-maximal activity (AC50) was 78 µM (active) in experiment [1]; 51 µM (active) in experiment [7]; 51 µM (active) in experiment [12]; 80.6 µM (active) in experiment [16]; 34.5 µM (active) in experiment [17]. The outcome (in experiment [2]; in [18]; in [3]; in experiment [4]; in experiment [5]; with HGF (gene 3082)) was inactive. For the same compound, the outcome in experiment [8], in experiment [9], in experiment [10], in [11], in experiment [13] and in experiment [14] was inactive. Further, the outcome in experiment [15] was inactive.
